Rows were chosen to be rich in hits. Some 19% of all compounds tested hit in one or more screens of this group.
DT40 TDP1 no CPT: qHTS for Inhibitors of human tyrosyl-DNA phosphodiesterase 1 (TDP1): qHTS in cells in absence of CPT; 420,000 compounds, 15% hits; AID 686978, 2013; DT40 Tdp1-/- hTDP1 cells, no CPT, ATP luminescence, 48 h; Potency, µM (doses to about 46.2 µM), for inactives: at the top dose activity change, negative = growth inhibition, usual class: inhibitors; note: potency is the fitted concentration of half-maximal effect; nearly all actives have a fitted effect of over 55% in size
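Growth kinetics read by CellTiter-Glo luminescence after ≥48 hr at 37 °C. Cells: DT40 Tdp1-/- stably carrying human TDP1, 400 per well, compound exposure in the absence of CPT (DMSO vehicle).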
HT1080 IDH1KD tx: qHTS for induction of synthetic lethality in tumor cells producing 2HG: qHTS for the HT-1080-IDH1KD cell line; HT-1080 IDH1 knockdown viability, ATP luminescence, 48 h; 360,000 compounds, 2% hits; Potency, µM (titrated, usually from 46.1 µM), inactives show at the highest dose activity, negative = toxicity, usual class: cytotoxic;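 note: potency is the fitted concentration of half-maximal effect; 0% = DMSO wells and -100% = cell-free medium wells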
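After a 2 h attachment period, IDH1KD HT-1080 cells took pin-transferred compound for 48 h at 37 °C; ATP-based luminescence after 10 min room-temperature reagent incubation reported viability.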
HT1080NT lethal: qHTS for induction of synthetic lethality in tumor cells producing 2HG: qHTS for the HT-1080-NT fibrosarcoma cell line; HT-1080-NT fibrosarcoma viability, CellTiter-Glo ATP luminescence, 48 h; Potency, µM (titrated, usually from 46.1 µM), for inactives: at the top dose activity, negative = less viability, most hits filed as cytotoxic; 360,000 compounds, 1.6% hits;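 note: NT is the 2HG producing partner of a matched IDH1 knockdown line; potency is the fitted concentration of half-maximal effect; 0% = DMSO-treated cells and -100% = media-only wells without cells; nearly all actives have a fitted effect of over 55% in size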
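750 cells/well, RPMI + 5% FBS; 2 h settle, compound pin-transfer, 48 h at 37 degrees C. CellTiter-Glo 10 min RT, luminescence. Normalized to DMSO and media-only wells.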
TDP1 cell CPT: qHTS for Inhibitors of human tyrosyl-DNA phosphodiesterase 1 (TDP1): qHTS in cells in presence of CPT | 420,000 compounds, 12% hits | chicken DT40 Tdp1-/-;hTDP1 cells + 20 nM CPT, ATP luminescence, 48 h | Potency, µM (highest dose often 46.2 µM), without a hit: at the top dose activity change, negative = growth inhibition, most hits filed as inhibitors; note: potency is the fitted concentration of half-maximal effect; nearly all actives have a fitted effect of over 55% in size
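Chicken DT40 Tdp1-/- cells stably complemented with human TDP1 were seeded at 400 cells/well in medium containing 20 nM camptothecin, exposed to pin-transferred compounds, and grown at 37 °C for at least 48 hr. Viability was read as ATP luminescence.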
IL1B secr inh: qHTS for Inhibitors of Inflammasome Signaling: IL-1-beta AlphaLISA Primary Screen. THP-1 LPS/ATP IL-1B secretion, AlphaLISA, 16 h; hits give low values. activity change, % at 57.5 µM. 360,000 compounds, 4.7% hits; in the data active = activity change below about -50%; inconclusive = mostly about -30% to -49%
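Secreted IL-1B measured by AlphaLISA bead assay after 16 h compound exposure of THP-1 cells; compounds (final up to 57.5 uM) added 1 h before LPS (250 ng/mL) and ATP (1.25 mM) stimulation; lower signal means less secretion.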
Starred values were filed as active, the others as inactive; ? = inconclusive; . = not tested or not shown; [ ] = dose if it differs, or a comment. Unless noted, calls come from the whole dose curve; as a rule, active = well fitted curve in the direction sought with a large enough effect; inconclusive = small, poorly fitted or top-dose-only effect, or another doubt; inactive = no such curve, though single readings can be large; an effect the other way counts as inactive or inconclusive. Unless noted, % is set by controls: 0 for no effect and ±100 for the full control effect.

SMILES	DT40 TDP1 no CPT	HT1080 IDH1KD tx	HT1080NT lethal	TDP1 cell CPT	IL1B secr inh
O=C(Nc1ccc(Br)cc1)c1cc(-c2ccncc2)nc2ccccc12	16.4µM*	8.2µM*	6.51µM*	?	12.6
CC1CCN(S(=O)(=O)N2CCN(C(=O)c3ccc4c(c3)OCO4)CC2)CC1	-1.0%	7.1%	6.7%	4.7%	22.7
CC1(C)C(=O)OC(c2cccs2)C(C)(C)C1=O (stereo unspecified)	-13.1%	-0.3%	5.2%	-1.8%	10.7
CCCCOc1ccc(C2C(=O)N(C3CCCCC3)CC(=O)N2C2CCCCC2)cc1 (stereo unspecified)	-14.5%	.	.	-7.9%	.
CC(=O)c1ccc(OCc2cc(C(=O)N(C)C(C)c3ccon3)no2)cc1 (stereo unspecified)	18.4µM*	-6.5%	-5.4%	?	-6.8
CCOc1ccccc1NC(=O)c1ccc(NC(=O)c2ccco2)cc1	16.4µM*	-5.7%	-8.3%	?	-58.2*
CC(C)(CC(=O)O)CC(=O)N1CCN(c2nc3cc(Cl)ccc3s2)CC1	-25.0%	-1.2%	0.8%	-1.0%	23.4
O=C1CCN(Cc2ccccc2)C=C1c1ccc(Br)cc1	23.1µM*	-16.7%	-18.6%	18.4µM*	?
COCCNC(=O)C(C)N1c2cccc3cccc(c23)S1(=O)=O (stereo unspecified)	4.1%	14.5%	6.9%	-20.7%	?
CCN(CC(=O)Nc1ccc(NC(C)=O)cc1)C(=O)c1ccccc1SCc1c(C)noc1C	6.4%	-0.2%	-0.5%	9.9%	-6.7
Cc1cccc(N(CC(=O)N/N=C/c2ccc(C(=O)O)cc2)S(=O)(=O)c2ccccc2)c1C	?	1.6%	3.0%	22.1%	6.7
O=C(Nc1ccccc1)Nc1ccc2ncoc2c1	-15.1%	-0.3%	1.9%	3.3%	-63.3*
O=C(O)C1CC(=O)N(c2ccc(OCc3ccccc3)cc2)C1 (stereo unspecified)	-18.6%	-24.1%	10.1%[9.24 µM]	-14.8%	0.0
Cc1ccc(OCc2ccc(C(=O)Nc3c(C)nn(Cc4c(F)c(F)c(F)c(F)c4F)c3C)o2)c([N+](=O)[O-])c1	18.4µM*	?	?	13µM*	?
CC1C=CC(C)C(C(=O)c2ccccc2)C1C(=O)c1ccccc1 (stereo unspecified)	23.1µM*	-22.7%	-15.7%	13µM*	26.2
CN(C)c1ccc(-c2ccnc3c2CC(C)(C(=O)NCc2ccc(F)c(F)c2)O3)cc1 (stereo unspecified)	9.2µM*	?	?	9.2µM*	0.1
c1csc(-c2nc3ccccn3c2NC2CCCCC2)c1	?	?	-3.5%	?	-85.8*
COc1ccc(C(=O)Nc2ccc(NC(=O)c3cccc(F)c3)cn2)cc1	-5.0%	-3.0%	0.9%	-20.2%	8.4
O=[N+]([O-])c1ccc(OCC(O)CN(C2CCCCC2)C2CCCCC2)cc1 (stereo unspecified)	?	0.0%	-4.5%	?	?
O=C(Nc1ccccc1Cl)c1cc(C2CCCCN2C(=O)c2cccs2)on1 (stereo unspecified)	?	-27.3%	-0.5%	29.1µM*	22.2
CC(=O)NCCNC(=O)C1(C)Cc2c(-c3cccc(C(F)(F)F)c3)ccnc2O1 (stereo unspecified)	9.9%	5.5%	4.4%	11.4%	22.5
CN(N)c1nc(-c2ccccc2)cc(-c2ccccc2)n1	?	-5.0%	-0.1%	?	-63.9*
Cc1ccc(C(C)C)c(OCc2ccc(C(=O)N/N=C/c3cccc(O)c3O)cc2)c1	5.17µM*	?	9.2µM*	3.66µM*	74.4
CCOC(=O)C(=CNc1ccc(NC2=NCC(C)S2)cc1)C(=O)OCC (stereo unspecified)	6.51µM*	7.1%	13.5%	9.2µM*	-7.5
CC(=O)N1CCc2c(sc3c2c(=O)n(-c2ccccc2C)c(=O)n3CC(=O)Nc2ccccc2)C1	18.7%	.	.	27.3%	.
SMILES	DT40 TDP1 no CPT	HT1080 IDH1KD tx	HT1080NT lethal	TDP1 cell CPT	IL1B secr inh
O=C(COC(=O)Cn1cc(C(F)(F)F)ccc1=O)NCc1ccccc1	?	16.0%	13.8%	?	-7.7
O=C(Oc1ccc(/C=N/NC(=O)c2ccccc2F)cc1)c1ccccc1	11.6µM*	5.8%	5.7%	9.2µM*	-2.5
CCCCOCCCNC(=O)C[C@@H]1C[C@@]2(C(=O)OC)CCCCC=C2N(Cc2cccc3ccccc23)C1=O	20.6µM*	?	?	?	-51.3*
CCC(C)NC(=O)c1ccc(CSCc2ccc(Cl)cc2)o1 (stereo unspecified)	25.9µM*	-4.6%	1.0%	-24.7%	-10.6
COc1ccc(-c2cc(=O)c3c(C)cc(O)cc3o2)cc1	?	1.5%	6.3%	?	-8.4
O=c1oc2ccccc2n1CSc1nc2ccccc2s1	13µM*	-3.0%	-3.7%	-26.9%	32.4
C/C=C1\NC(=O)[C@H]2CSSCC/C=C/[C@H](CC(=O)N[C@H](C(C)C)C(=O)N2)OC(=O)C(C(C)C)NC1=O (stereo partly specified)	0.0013µM*	.	.	0.0015µM*	.
O=C(NCCCl)Nc1cccnc1Cl	?	6.0%	2.7%	5.5%	28.8
CC1CCN(CCC(=O)Nc2ccc(F)c(F)c2)CC1	-28.8%	0.4%	-1.9%	-0.1%	-3.8
CC1CCN(c2nc3c(S(=O)(=O)c4cccc(Cl)c4)nnn3c3ccsc23)CC1	23.1µM*	.	.	?	.
Cc1cc(C(=O)COc2ccc(F)cc2Br)c(C)n1C	-11.5%	0.1%	5.0%	-11.7%	?
O=S(=O)(c1ccc(Br)c2nsnc12)N1CCOCC1	-18.5%	2.8%	8.4%	-18.6%	-53.7*
COc1ccc(-c2nn(C)c(=O)[nH]2)cc1	-6.6%	6.9%	15.0%	-6.5%	5.8
COC(=O)[C@]12CCCCC=C1N(Cc1cccc3ccccc13)C(=O)[C@H](CC(=O)NCCCN1CCCC1=O)C2	16.4µM*	0.4%	4.8%	?	-3.2
COCCNc1nc(-c2ccc(Cl)cc2C)c2sccc2n1	?	-4.2%	?	?	-14.4
COc1ccc(CC(=O)OCC(=O)N(CC(C)C)c2c(N)n(Cc3ccccc3)c(=O)[nH]c2=O)cc1	-25.8%	-1.1%	1.1%	-27.5%	3.5

Compound activity from PubChem BioAssay.
